Inconclusive results are not listed. Values without a mark were called inactive. Calls of active or inactive are those of the source. The call rests on the fitted dose curve; in most records, active means well fitted cell-killing curve with a large enough effect in the repeat runs; inconclusive means weak or mixed curves, or effect the other way; inactive means no such curve, though single readings can be large or run the other way.
Experiment: qHTS assay to identify small molecule agonists of the farnesoid-X-receptor (FXR) signaling pathway - cell viability counter screen (AID 743218); further: nearly all actives have a fitted effect of over 45% in size
Conditions: FXR-bla HEK293T viability, CellTiter-Glo luminescence, 16 h; series mostly up to 62.6 µM
Method in brief: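 Viability counter screen in the same wells: CellTiter-Glo luminescence, 30 min room-temperature incubation, measured after the beta-lactamase read. Cells were GeneBLAzer FXR-UAS-bla HEK 293T, compound-treated 16 h at 37C.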
On the % scale 0 is the no-effect control and ±100 the full control effect.

Row | SMILES | outcome | viability change, negative = cytotoxic
1 | O=C(O)CNC(=O)c1ccccc1 | inactive | –
2 | CCOC(=O)c1cnc2c(cnn2CC)c1NN=C(C)C | inactive | –
3 | COc1ccccc1OCC1CNC(=O)O1 (stereo not given) | inactive | –
4 | CO/N=C(\C(=O)N[C@@H]1C(=O)N2C(C(=O)O)=C(CSc3nc(=O)c(O)nn3C)CS[C@H]12)c1csc(N)n1 | inactive | –
5 | O=C1CCCCCCCCCCCCCCO1 | inactive | –
6 | CCCc1nn(C)c2c(=O)[nH]c(-c3cc(S(=O)(=O)N4CCN(C)CC4)ccc3OCC)nc12 | inactive | –
7 | CCCCOC(=O)CCC(C)=O | inactive | –
8 | O=CN(CCO)CCO | inactive | –
9 | C[N+](C)(CCOc1ccccc1)Cc1cccs1 | inactive | –
10 | CCC(=O)OCc1ccccc1 | inactive | –
11 | NC(N)=NCCN1CCCCCCC1 | – | 2.57% [at 0.55 µM]
12 | Cc1ncc(COP(=O)(O)O)c(C=O)c1O | inactive | –
13 | CC(=O)Oc1cccc(C)c1 | inactive | –
14 | CN1[C@@H]2CC[C@H]1CC(OC(=O)C(O)c1ccccc1)C2 (stereo not given in full) | inactive | –
15 | CC(N)C12CC3CC(CC(C3)C1)C2 (stereo not given) | inactive | –
16 | CCN(CC#N)c1cccc(C)c1 | inactive | –
17 | CC(=O)c1ccccc1[N+](=O)[O-] | inactive | –
18 | C=CCCC(=O)O | inactive | –
19 | O=C(O)CC(C(=O)O)S(=O)(=O)O (stereo not given) | inactive | –
20 | Nc1ccn([C@@H]2O[C@H](CO)[C@@H](O)[C@@H]2O)c(=O)n1 | inactive | –
21 | CCCCN(CCC(=O)OCC)C(C)=O | inactive | –
22 | CCCn1cc[n+](C)c1C | inactive | –
23 | Clc1cc(Cl)cc(Cl)c1 | inactive | –
24 | CCOC(=O)COc1cc(-n2ncc(C(F)(F)F)c(C)c2=O)c(F)cc1Cl | inactive | –
25 | CC(C)COC(=O)c1ccc(N)cc1 | inactive | –

Reference: PubChem BioAssay (Tox21)
